Inconclusive results are not listed. A number with no mark means an inactive call. Calls come from the whole dose curve; as a rule, active = well fitted inhibition curve with a large enough effect; inconclusive = small, poorly fitted or top-dose-only effect; inactive = no such curve, though single readings can be large or run the other way.
Assay: HTS Assay for Allosteric Antagonists of the Human D2 Dopamine Receptor: Hit Validation in HTRF (AID 624455);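 note: stable D1 dopamine receptor cell line scored for blocking the D1 response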
Conditions: Cells stably expressing D1 dopamine receptor, inhibition mode; series mostly up to 46.1 µM; activity, negative = inhibition: at the top concentration
How it was run: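 First, antagonism was screened by calcium flux in a force-coupled, inducible Hek293 Trex D2 line challenged with EC80 dopamine. Hits then went into an HTRF assay in cells stably expressing D1, testing inhibition of the D1 response.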
% is set by controls: 0 for no effect and ±100 for the full control effect.

In order of rising “activity, negative = inhibition” value:
1. C[C@H]1c2cccc(O)c2C(O)=C2C(=O)[C@]3(O)C(O)=C(C(N)=O)C(=O)[C@@H](N(C)C)[C@@H]3[C@@H](O)[C@@H]21  -11.7%
2. NC(=O)OCC(COC(N)=O)c1ccccc1  -9.34%
3. CCc1cccc2c3c([nH]c12)C(CC)(CC(=O)O)OCC3 (stereo not drawn)  -3.77%
4. Cc1cc(C(C)(C)C)cc(C)c1CC1=NCCN1  -2.54%
5. NCCS(=O)(=O)O  -2.02%
6. CCC1(C)CC(=O)NC1=O (stereo not drawn)  -1.88%
7. COc1nc(C)nc(Cl)c1NC1=NCCN1  -1.19%
8. CCN1CCCC1CNC(=O)c1cc(S(=O)(=O)CC)c(N)cc1OC (stereo not drawn)  0.153%
9. CN1CCN2c3ccccc3Cc3ccccc3C2C1 (stereo not drawn)  4.73%
10. CN1C(C(=O)Nc2ccccn2)=C(O)c2ccccc2S1(=O)=O  9.28%
11. CCCNCC(O)COc1ccccc1C(=O)CCc1ccccc1 (stereo not drawn)  9.31%
12. CN(C)CCC=C1c2ccccc2C=Cc2ccccc21  10.8%
13. N[C@@H](Cc1c[nH]c2ccc(O)cc12)C(=O)O  11.7%
